In the library only some 2.9% were active in any assay of this set; here they are far more common.
H9c2 TAG inh – triacylglycerol accumulation inhibition. 230,000 tested, 0.66% active. AID 651582. inhibition, % at 12.5 µM. H9c2 cells, Nile Red lipid (TAG) fluorescence; cells loaded with 200 µM oleic acid;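 active = pattern-corrected inhibition of lipid staining of at least 50% with the nuclear-stain viability signal not falling by more than 50%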;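 also: 0% = DMSO wells and 100% = triacsin C control wells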
APOBEC3A inh – inhibitors of human APOBEC3A DNA deaminase; P31941; recombinant A3A, FAM/TAMRA ssDNA deamination fluorescence; inhibition, % at 20 µM; 330,000 tested, 0.41% active;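 active = at least 40% inhibition at 20 µM here, with at most 30% in a related deaminase screen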;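 also: plate controls were A3A with DMSO for no effect and wells lacking A3A enzyme for full effect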
Target sequence (P31941 whole entry, looked up): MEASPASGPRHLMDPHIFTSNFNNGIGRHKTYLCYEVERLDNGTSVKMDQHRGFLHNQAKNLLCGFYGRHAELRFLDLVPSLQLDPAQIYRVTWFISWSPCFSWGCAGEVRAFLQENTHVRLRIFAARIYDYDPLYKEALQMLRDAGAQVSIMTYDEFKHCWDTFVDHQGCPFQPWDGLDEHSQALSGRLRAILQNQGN
APOBEC3G inh – APOBEC3G (human) deaminase inhibition; Q9HC16; recombinant A3G, ssDNA deamination FAM/TAMRA fluorescence; inhibition, % at 20 µM; 330,000 tested, 0.28% active;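 active = inhibition of at least 40% at 20 µM, with no more than 30% in the related APOBEC3A deaminase screen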;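 also: plate controls were DMSO wells with A3G for no effect and wells lacking A3G enzyme for full effect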
Target sequence (Q9HC16 whole entry, looked up): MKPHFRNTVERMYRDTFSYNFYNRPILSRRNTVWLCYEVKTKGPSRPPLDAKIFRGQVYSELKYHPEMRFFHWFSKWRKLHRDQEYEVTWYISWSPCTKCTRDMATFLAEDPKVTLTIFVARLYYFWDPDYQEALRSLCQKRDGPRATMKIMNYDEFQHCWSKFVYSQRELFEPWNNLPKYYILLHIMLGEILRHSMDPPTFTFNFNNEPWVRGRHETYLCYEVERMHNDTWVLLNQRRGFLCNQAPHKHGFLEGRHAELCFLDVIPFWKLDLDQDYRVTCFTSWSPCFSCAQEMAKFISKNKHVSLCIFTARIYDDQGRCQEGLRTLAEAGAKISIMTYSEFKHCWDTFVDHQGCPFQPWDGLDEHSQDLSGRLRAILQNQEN
NadD block – NadD (S. aureus) enzyme inhibition; purified NadD enzyme, colorimetric absorbance read-out; inhibition, % at 20 µM; 360,000 tested, 0.78% active; AID 602399; in the data active = inhibition above about 26%
Cardio protect – myocardial damage modulation in H9c2 cells; H9c2 cardiomyocytes, H2O2 injury protection, ATPLite, 2 h; protection from H2O2 cell death, % at 20 µM; 360,000 tested, 0.63% active;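 active = compounds giving at least 50% protection of heart cells from peroxide-induced death in the single-dose screen, raw or plate-pattern-corrected value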;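 also: 0% = DMSO wells with peroxide and 100% = DMSO wells without peroxide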
PfG6PD inh – PfG6PD (Plasmodium falciparum) enzyme inhibition; 350,000 tested, 0.78% active; AID 504690; inhibition, % at 20 µM; PfGluPho enzyme, NADPH resazurin-diaphorase fluorescence;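 active = inhibition reaching at least a set limit at 20 µM in the primary screen, cut at about 59% in these data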;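 also: 0% = DMSO wells with substrate and 100% = DMSO wells lacking glucose-6-phosphate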
The depositor's hits bear a star; · = no result given; ! = not confirmed by another sample.

SMILES | H9c2 TAG inh | APOBEC3A inh | APOBEC3G inh | NadD block | Cardio protect | PfG6PD inh
CCN(CC)S(=O)(=O)c1ccc2oc(C(=O)NCC3COc4ccccc4O3)c(C)c2c1 (stereo not drawn) | 9 | 2 | -2 | 1 | 54* | 18
CCCCN(C(=O)c1cc2c(s1)CCCCC2)c1c(N)n(CC(C)C)c(=O)[nH]c1=O | 6 | 0 | -5 | -2 | 6 | -11
Cc1ccc(S(=O)(=O)N2CCC(=O)N(CCOC(=O)NCc3ccccc3)CC2)cc1 | · | -4 | -13 | · | · | 11
CCCCC[C@@H](/C=C/C1C(=O)C=C[C@H]1C/C=C\CCCC(=O)OC)OC(C)=O (stereo partly drawn) | 9 | · | · | 0 | -18 | 24
CCN1CCN(Cc2ccc(NC(=O)c3ccc(C)c(NC(=O)c4cncc(-c5cccs5)c4)c3)cc2C(F)(F)F)CC1 | 117* | · | · | 10 | -27 | 12
O=C(OCC(=O)c1ccc(Cl)cc1Cl)c1cnccn1 | · | -5 | 2 | 0 | 4 | -23
COc1cccc(-c2cnc3c(NC=O)cc(-c4cccc(C(=O)N(C)C)c4)cn23)c1 | 150 | · | · | 9 | 58* | ·
O=C(CCN1CCN(C(c2ccccc2)c2ccccc2)CC1)N/N=C/c1ccc(O)cc1O | · | 2 | -2 | 7 | 61* | -20
COC1CCCN(Cc2c(C(=O)N3CCN(C4CCCCC4)CC3)nc3ccccn23)C1 (stereo not drawn) | · | -3 | 2 | 3 | -1 | -8
O=c1[nH]c(SCc2n[nH]c(=S)n2-c2ccccc2)nc2sc3c(c12)CCC3 | · | 0 | 7 | 15 | 62* | 8
CCOc1ccc(N2CC(NS(=O)(=O)c3cccnc3)CC2=O)cc1 (stereo not drawn) | -14 | 0 | -5 | -3 | 2 | 3
Cc1ccnc(NC(=O)c2cccc(NC(=O)CC3SC(N4CCCCC4)=NC3=O)c2)c1 (stereo not drawn) | 26 | 2 | 1 | -1 | 4 | 4
C=CCOc1c(/C=N\NC(N)=O)cccc1OC | 1 | 1 | 0 | 1 | -1 | -7
COC(C/C=C\[C@H](O)[C@@H](C)OCc1ccccc1)OC | -1 | -4 | -2 | 1 | 7 | 10
COc1ccc2oc(C(=O)Nc3ccc(N4CCOCC4)cc3)c(C)c2c1 | -11 | 6 | -1 | 13 | 56* | 21
NS(=O)(=O)c1ccc(N=C2C(=O)Nc3ccccc32)cc1 | -5 | -4 | -8 | -6 | -1 | -18
Cc1ccc(NC(=O)CN2C(=O)S/C(=C\c3ccc(-c4cccc(C(=O)O)c4C)o3)C2=O)cc1C | -9 | · | · | 35* | -3 | -13
CN1C(=O)CSc2ccc(NC(=O)Nc3ccccn3)cc21 | · | -3 | -3 | 3 | 59* | 19
CCOC(=O)C1(Cc2cccc(OC)c2)CCN(Cc2ccccc2)CC1 | -33 | 1 | -5 | -5 | -6 | 22
CCCN(CC(=O)Nc1ccccc1C)C(=O)c1ccc(N2CCCCC2)c([N+](=O)[O-])c1 | 36 | -3 | -6 | -1 | 1 | 12
COc1ccc(NC(=O)C2(C)Cc3c(-c4cccc(C(F)(F)F)c4)ccnc3O2)cc1OC (stereo not drawn) | 4 | · | · | 3 | 5 | ·
COc1ccc(-c2cn3nc(SCC(=O)NCC4CCCO4)ccc3n2)cc1 (stereo not drawn) | · | 1 | 2 | 8 | -8 | 53
CCCCc1ccc(N=N/C(C(=O)Nc2ccccc2OC)=C(/C)O)cc1 | · | 3 | -1 | -5 | -5 | 2
CCCn1c(C(C)Nc2nc(-c3ccc(Cl)c([N+](=O)[O-])c3)cs2)nc2ccccc21 (stereo not drawn) | · | -3 | -10 | 20 | -2 | 25
COc1ccccc1C(=O)N/C(=C\c1cn(S(=O)(=O)N(C)C)c2ccccc12)C(=O)N1CCN(C)CC1 | 8 | · | · | -1 | 16 | 4
SMILES | H9c2 TAG inh | APOBEC3A inh | APOBEC3G inh | NadD block | Cardio protect | PfG6PD inh
COc1ccc(S(=O)(=O)N2CCOCC2)cc1NC(=O)c1cccc2c(=O)c(C)c(-c3ccccc3)oc12 | · | 3 | -1 | 15 | 71* | 3
COc1cc(/C=N\Nc2nc3ccccc3[nH]2)cc(OC)c1OC | 11 | -5 | -8 | -12 | 0 | 8
C=CCn1c(N)c(C(=O)Nc2ccc(C)c(C)c2)c2nc3ccccc3nc21 | 54* | -1 | -12 | -8 | -3 | 3
Cc1cc(C)n(CCc2nc(-c3cc4ccccc4o3)cs2)n1 | -9 | -3 | -2 | -4 | -24 | 15
N#C/C(N=Nc1ccccc1O)=N\Nc1ccccc1O | 16 | -7 | 19 | -4 | -8 | 43
Cc1ccc(CSCC2Nc3ccc(C(=O)N4CCN(c5cccc(C)c5)C(C)C4)cc3NC2=O)cc1 (stereo not drawn) | · | -23 | 46* | · | · | ·
O=C(O)CC/C(=C\c1ccc(N2CCCC2)c([N+](=O)[O-])c1)c1nc2ccccc2s1 | 9 | -5 | -6 | 25 | 2 | 12
CCCCn1nc(C(=O)Oc2ccc3c(C)cc(=O)oc3c2)c2ccccc2c1=O | · | 36 | 8 | 1 | 52* | 19
CCOc1cc(C(=O)OC(C)C(=O)Nc2ccc(S(N)(=O)=O)cc2)ccc1OCC(=O)N1CCOCC1 (stereo not drawn) | 13 | 1 | -4 | -1 | -6 | 2
Cn1cnc2c(cnn2C)c1=O | 4 | · | · | -5 | -2 | -7
CC1CCN(C2=NN3C(=N)/C(=C\c4ccc(OC(=O)c5ccco5)cc4)C(=O)N=C3S2)CC1 | -14 | 0 | 3 | 37* | -1 | -40
COc1ccc(C(=O)Nc2cccc(/C(C)=N/NC(=O)c3ccc([N+](=O)[O-])c(C)c3)c2)cc1OC | 9 | 1 | -2 | 8 | 95* | 5
Cc1cccc(NC2=Nc3ccccc3N3C2=Nc2c(c(C)nn2-c2ccccc2)C3c2ccc(O)c(O)c2)c1 (stereo not drawn) | · | -3 | -5 | 62* | 22 | -54
CCCCCc1cc(=O)oc2c(C(CCN3CCCC(C)C3)c3ccc(OC)cc3)c(OC)cc(OC)c12 (stereo not drawn) | 96* | 0 | -5 | 10 | -24 | 18
O=C(c1cc2nc(-c3ccccc3)cc(-c3ccccc3)n2n1)N1CCN(C(=O)c2ccco2)CC1 | -1 | 0 | -8 | 10 | 104* | 17
CN(C)CCNc1nc2sc3c(c2c(=O)n1CCc1ccccc1)CCCCC3 | 80* | -3 | -3 | -10 | -18 | 10
Cc1cc(OCC(=O)N2CCOCC2)cc2oc(=O)c3ccccc3c12 | -18 | -4 | -4 | 5 | 59* | -13
C#CCOCCOCCOCCNc1nc(N2CCOCC2)nc(N2CCN(C(=O)CCCCCCCCCCNC(=O)[C@H]([C@@H](C)CC)n3cc(CCCCN=C(N)N)nn3)CC2)n1 | -28 | 0 | 4 | 11 | 2 | -5
O=C1c2ccccc2C(=O)N1/N=C/c1ccc(O)c(O)c1O | 11 | · | · | 7 | 19 | 98*
COC(=O)CCCC(=O)N1CCCC(CCC(=O)NCc2ccc(F)c(F)c2)C1 (stereo not drawn) | 14 | 2 | 1 | 3 | -4 | -23
Cc1ccc(/C=N/NC(=O)CNC(=O)COc2ccccc2)cc1 | 2 | -1 | -8 | -6 | 1 | 5
COc1cc(-c2ccc3c(=O)c4ccccc4n(C)c3c2)cc(OC)c1OC | 8 | -3 | -5 | -14 | 88* | 21
O=C(COC(=O)C(CO)NS(=O)(=O)c1ccc(Br)cc1)Nc1ccc2c(c1)OCCO2 (stereo not drawn) | 18 | -2 | -8 | 0 | -13 | 6

Compound activity from PubChem.
